In the library only some 7.6% were active in any assay of this set; here they are far more common.
ELG1 DNA repair: inhibitors of ELG1-dependent DNA repair in HEK293T cells; HEK293T ELG1-luciferase reporter, luminescence, 16 h; DNA damage induced by 5-fluorouridine; Potency, µM (series often up to 46.1 µM), actives largely listed as inhibitors; 330,000 tested, 2.3% active; further: nearly all actives have a fitted effect of over 55% in size
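In this reporter screen, reduction of luminescence relative to DMSO vehicle indicated activity. Compounds and 5-fluorouridine were added together to 2,000 cells per well, incubated for 16 hr at 37 °C, then developed with ONE-Glo.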
Giardia killer: kills Giardia lamblia. activity change, % at 7.66 µM, hits read low. Giardia lamblia trophozoite viability. 340,000 tested, 0.15% active; in the data active means activity change below about -80%; inconclusive means between about -30% and that limit;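 further: parasites exposed to compound for two days anaerobically before the ATP read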
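Giardia lamblia trophozoites (100 cells/well) were incubated with compounds for 48 h at 37 deg C under anaerobic conditions. Viability was read as ATP content by one-step luminescence after 15-30 min at room temperature.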
RORg inh: blocks mouse ROR gamma transcriptional activity; P51450; Drosophila S2 Gal4-RORgamma UAS-luciferase reporter, 20 h; Potency, µM (titrated, usually from 53.6 µM), usual class: inhibitors; 310,000 tested, 5.4% active; further: nearly all actives have a fitted effect of over 60% in size
Target sequence (P51450 whole entry, looked up, the tested form may be a part): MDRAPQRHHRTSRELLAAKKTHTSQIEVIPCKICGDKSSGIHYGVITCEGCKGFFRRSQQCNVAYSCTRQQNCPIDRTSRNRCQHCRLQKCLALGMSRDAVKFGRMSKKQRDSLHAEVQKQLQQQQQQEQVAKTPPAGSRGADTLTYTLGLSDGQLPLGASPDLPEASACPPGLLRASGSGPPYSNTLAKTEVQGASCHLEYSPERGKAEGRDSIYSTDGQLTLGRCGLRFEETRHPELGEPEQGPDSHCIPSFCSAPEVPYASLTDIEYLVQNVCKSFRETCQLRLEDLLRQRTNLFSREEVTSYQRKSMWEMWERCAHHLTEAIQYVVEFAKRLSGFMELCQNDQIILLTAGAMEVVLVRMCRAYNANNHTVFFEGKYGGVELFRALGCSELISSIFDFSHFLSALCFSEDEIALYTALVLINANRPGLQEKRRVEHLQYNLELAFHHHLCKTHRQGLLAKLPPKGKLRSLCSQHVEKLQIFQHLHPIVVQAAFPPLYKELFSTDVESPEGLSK
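In this cell-based reporter format, copper sulfate (700 uM final) drives Gal4–ROR gamma fusion expression from a metallothionein promoter in Drosophila Schneider cells; compounds preincubated 1 hr, reporter read after 20 hr at ambient temperature.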
p53 reactivation: mutant p53 re-activation in reporter cells; Potency, µM (titrated, usually from 92.2 µM), actives largely listed as activators; 320,000 tested, 0.063% active; H1299 p53-A138V BP100-luciferase reporter, luminescence, 24 h; further: nearly all actives have a fitted effect of over 45% in size
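p53-null H1299 cells stably carrying temperature-sensitive p53-A138V and a BP100-luciferase reporter were pinned with compounds (4-point, 1:5 series) and held 24 hrs at 37 deg C. Luminescence was read 10 min after detection reagent.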
BRCA1 expr act: activators of BRCA1 expression. MCF7-BRCA1-FFLuc reporter, luminescence, 48 h; response scale: scaled: vehicle 0%, 10 µM genistein 100%. Potency, µM (highest dose often 46.1 µM), usual class: activators. 380,000 tested, 1.1% active. AID 624202; further: nearly all actives have a fitted effect of over 80% in size
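Using MCF7 cells harboring a BRCA1 firefly luciferase reporter, plated 2 h before compound pinning, the screen measured luminescence after 48 h incubation. Responses were normalized to DMSO and 10 microM genistein, then fitted for concentration-effect.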
VP16 counter: inhibits Gal4-VP16 luciferase reporter, ROR gamma counter-screen | Drosophila S2 Gal4-VP16 UAS-luciferase, luminescence, 20 h | Potency, µM (titrated, usually from 53.6 µM), actives largely listed as inhibitors | 310,000 tested, 3.5% active;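 further: Gal4-VP16 expression switched on by copper sulfate through the metallothionein promoter; nearly all actives have a fitted effect of over 50% in size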
A number is an active result; . = inactive; ? = inconclusive; / = no result shown; [ ] = dose if it differs, or a comment. Unless noted, the call rests on the fitted dose curve; in most records, active means well fitted curve in the direction sought with a large enough effect; inconclusive means small, poorly fitted or top-dose-only effect, or another doubt; inactive means no such curve, though single readings can be large; an effect the other way counts as inactive or inconclusive.

SMILES	ELG1 DNA repair	Giardia killer	RORg inh	p53 reactivation	BRCA1 expr act	VP16 counter
COC(=O)Cn1c(CN(C)Cc2ccccc2)nc2c1c(=O)n(C)c(=O)n2C	.	.	?	?	.	12.6µM
CCn1c2ccccc2c2nnc(SCc3ccc(C(=O)OC)o3)nc21	?	.	?	.	.	13µM
CCCCNc1cccc2c1S(=O)(=O)N(CCCC)CC(COCc1ccccc1)O2 (configuration not stated)	/	.	/	/	.	/
Cc1cccc(NC(=S)Nc2ccccn2)c1C	?	.	1.1µM	.	.	1.8µM
COc1ccc(C)cc1NC(=O)C1CCCN1S(=O)(=O)c1ccc2c(c1)CCC(=O)N2 (configuration not stated)	?	.	.	.	.	.
COc1ccc(S(=O)(=O)N(C)C)cc1NCC(=O)Nc1ccc(Br)c(C)c1	?	.	.	.	.	.
Cc1cccc(N2CCN(C(=O)Cn3cnc4c3c(=O)n(C)c(=O)n4C)CC2)c1C	20.6µM	?	.	.	.	.
O=C(Nc1ccc2nccnc2c1)Nc1ccccc1Cl	?	.	.	.	10µM	?
COc1ccc(C(=O)NC(=S)Nc2cc(C)ccn2)cc1[N+](=O)[O-]	?	.	?	.	.	1µM
COc1ccc(NC(=S)N2CCN(c3ccc([N+](=O)[O-])cc3)CC2)cc1OC	13µM	.	?	.	.	7.1µM
Clc1ccc(COc2ccccc2-c2ccnc3ncnn23)cc1	?	.	.	.	11.2µM	.
Cc1ccc(O)c(NC(=S)NC(=O)/C=C/c2ccccc2)c1	.	.	.	.	.	.
COc1ccc(NC(=S)c2ccc3ccccc3n2)cc1	?	.	3.98µM	?	.	12.6µM
CC(C)c1ccc(/C=C/C(=O)NC2=NCCS2)cc1	?	/	8.9µM	?	/	?
N=C1S/C(=C\c2ccc(-c3cccc(Cl)c3)o2)C(=O)N1c1nccs1	?	.	0.14µM	?	.	.
CC(C)(C)C(=O)Nc1nnc(-c2ccncc2)o1	.	.	11µM	.	.	18µM
CCOc1ccc(/C=C2\SC(=S)N(N3C(=O)C4CC4C3=O)C2=O)cc1 (configuration not stated)	.	.	.	.	.	.
CCN(CC)C(=O)c1[nH]cnc1C(=O)N[C@@H](CC(C)C)C(=O)OC(C)(C)C	.	.	?	.	.	?
CCOC(=O)c1c(NC(=O)CCC(=O)O)sc2c1CCCCC2	.	.	.	.	.	.
CCOC(=O)c1cc(NCc2cccs2)ccc1N1CCOCC1	.	.	.	.	.	.
Cc1cccc(C)c1NC(=S)NCc1ccccc1	.	.	.	.	.	.
O=C(c1cc2nc(-c3ccccc3)cc(C(F)(F)F)n2n1)N1CCCC1	/	?	/	/	.	/
CCn1cc(/C=N\NC(=O)c2csc3ccccc23)c(C)n1	?	.	.	.	.	.
CC(C)CCN1CCNC(=O)C1CC(=O)Nc1ccc(F)cc1 (configuration not stated)	.	.	.	.	.	.
CC(C)[C@H](NC(=O)OC(C)(C)C)c1nnc(SCC(=O)Nc2ccc(Br)cc2)o1	.	.	2.5µM	.	.	32µM
SMILES	ELG1 DNA repair	Giardia killer	RORg inh	p53 reactivation	BRCA1 expr act	VP16 counter
CCOc1ccccc1NC(=S)N1CCN(c2ccccc2F)CC1	.	.	?	.	.	14.1µM
CCN(CC)S(=O)(=O)c1ccc2c(c1)nc(SCC(N)=O)n2-c1ccc(OC)cc1	?	.	.	.	.	.
CCNS(=O)(=O)c1ccc(CCC(=O)N2CCN(Cc3ccccc3)CC2)cc1	.	.	.	/	.	.
CCCOc1ccc(Br)cc1CSC(=N)N	?	.	?	.	.	13µM
CCOC(=O)CN1C(=O)S/C(=C/c2ccc(N3CCCCC3)o2)C1=O	.	.	.	?	.	.
CCn1c(Cc2cccc3ccccc23)nnc1SCC(=O)Nc1nccs1	?	.	14µM	.	.	?
O=C(NN1C(=O)c2cc(Br)ccc2NC1c1cc(Br)cc(Br)c1O)c1ccncc1 (configuration not stated)	.	.	5.01µM	.	.	7.94µM
Cc1ccc(Nc2nnc(-c3ccc(N4CCOCC4)c([N+](=O)[O-])c3)c3ccccc23)cc1	?	.	.	.	.	.
Cn1c(CNc2cccc(C(F)(F)F)c2)n[nH]c1=S	.	.	?	.	.	.
CC(C)(C)N1C(=O)[C@H]2[C@H]3[C@H](O)[C@H](O)C/C(=N/OCc4ccccc4)[C@H]3CC[C@@H]2C1=O	/	/	.[10 µM]	/	/	.[10 µM]
Cc1cc(C(=O)Nc2cnc3ccccc3c2)ccc1[N+](=O)[O-]	?	.	.	.	3.2µM	.
CCc1ccc2c(COC(=O)C3CSC4(C)CCC(=O)N34)cc(=O)oc2c1 (configuration not stated)	.	.	/	.	.	/
O=C(COC(=O)c1ccc(F)c(S(=O)(=O)N2CCOCC2)c1)NC1CCCCC1	.	.	/	.	.	/
O=C1C(Cl)=C(Nc2ccc(O)cc2)C(=O)c2ccccc21	?	.	?	.	.	?
COCCCNc1ccc([N+](=O)[O-])cc1C(=O)Nc1cccc(C)n1	?	.	.	.	.	.
Cc1cccc(/C=N/NC(=O)Cc2cccs2)c1	?	.	.	.	11µM	.
CC1=CC(C)(C)Nc2ccc(OC(=O)c3cccnc3)cc21	.	.	0.5µM	.	.	0.79µM
Cc1c(C(=O)OCC(=O)Nc2ccccc2OC(F)F)cccc1[N+](=O)[O-]	.	.	.	.	.	.
Cc1ccccc1OCc1nc2ccccc2c(=O)n1/N=C/c1ccco1	?	.	.	.	.	.
COc1ccc(Cl)cc1NC(=O)CN(C)C(=O)C12CC3CC(CC(Cl)(C3)C1)C2	18µM	.	.	.	.	.
CCN(CC(=O)Nc1ccccc1-c1ccccc1)Cc1nc2ccccc2c(=O)[nH]1	?	.	4.5µM	.	.	?
CCn1c(N2CCN(S(=O)(=O)c3ccc(Cl)cc3)CC2)nc2ccccc21	15µM	.	?	.	.	?
O=C(Cc1ccc(Br)cc1)c1ccc(O)cc1O	?	.	.	?	11µM	.

High-throughput results: PubChem BioAssay, National Center for Advancing Translational Sciences (NCATS)
